Data on 5 molecules can be found in PubChem BioAssay.

Assay [1] is described as follows: rapamycin-like changes in RPL19A-GFP expression – cell-based, S. cerevisiae, multiplex flow cytometry, primary screen (AID 1862; in the data active means percent of DMSO control GFP below about 86%;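 further: lower values mimic rapamycin by blocking the RPL19A rise seen in DMSO cells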). The note with it: S. cerevisiae RPL19A-GFP strain, flow cytometry fluorescence, 3 h; at 10 µM; stronger effect = lower value. A general note: A flow cytometer gives signals particle by particle.
Assay [2] in a line: TOR pathway GLN3 branch reporter MEP2-GFP changes – S. cerevisiae, multiplex flow cytometry, primary screen (AID 1867;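 active means GFP response, as percent of the DMSO control, above the screen-wide mean plus 3 SD, about 139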;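 further: median GFP channel fluorescence of barcode-gated MEP2-GFP cells measured by flow cytometry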). The note with it: S. cerevisiae MEP2-GFP strain, 3 h, at 10 µM, stronger effect = higher value, 100% means same as DMSO wells.
Assay [3] is described as follows: TOR pathway RTG branch CIT2 reporter changes – S. cerevisiae, GFP fusion, multiplex flow cytometry, primary screen (AID 1870;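 active means percent response above a set limit, the screen-wide mean plus 3 SD, cut at about 130% in these data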;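 further: barcoded CIT2-GFP strain pooled with four other GFP strains with rapamycin as positive control; median GFP fluorescence per well over plate mean of DMSO wells so 100% = DMSO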). The note with it: S. cerevisiae CIT2-GFP expression, 3 h, at 10 µM, stronger effect = higher value.
Assay [4] in a line: TOR pathway LAP4-GFP level changes – S. cerevisiae, multiplex flow cytometry, primary screen (AID 1873). The note with it: S. cerevisiae LAP4-GFP expression, 3 h, at 10 µM, stronger effect = higher value.
A short description of assay [5]: yeast AGP1-GFP level changes, GLN3 branch – cell-based, multiplex flow cytometry, S. cerevisiae, primary screen (AID 1887;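 active means GFP signal above the screen-wide mean plus 3 SD, that is over about 124.5% of the solvent control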;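 further: AGP1-GFP fusion strain of S. cerevisiae within a five-strain barcoded multiplex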). The note with it: 3 h, at 10 µM, stronger effect = higher value.
The nature of assay [6]: reduced mouse 2C T cell binding to pMHC/ICAM-1 vesicles – MLPCN validation set, flow cytometry, LFA-1/ICAM-1 modulator project, pilot screen (AID 2523;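 active means response below a set limit, under 55% cells CD8-positive and vesicle-bound, and CD8 cells' 90th-percentile brightness under 279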;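 on vesicle binding response: mean PE anti-B7-1 fluorescence of CD8+ cells relative to row control; 100% = QL9-loaded vesicles with DMSO vehicle in the same plate row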). The note with it: 2C mouse CD8+ T cells, at 7 µM, stronger effect = lower value; double positive events: measured here: CD8+/vesicle+ event percentage.
For assay [7], the target named is Integrin beta-1 (Homo sapiens) + Integrin alpha-4 (Homo sapiens) (UniProt P13612+P05556). Put plainly: alpha4beta1 integrin LIBS antibody binding reduction – U937 cells, HUTS-21 mAb, flow cytometry, validation set, VLA-4 allosteric modulator project, pilot screen (AID 2674;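 active means inhibition above 50%, about 3 SD of the validation set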;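 further: antibody binding induced by the VLA-4 ligand LDV present at three times its Kd; 0% = LDV ligand with antibody and no compound and 100% = antibody without LDV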). The note with it: HUTS-21 LIBS mAb binding, at 6.7 µM, stronger effect = higher value, binding induced by LDV ligand.

A short description of assay [8]: calorie-restriction mimetic ROS inhibitors, yeast – validation compound set, pilot screen (AID 2706;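 active means superoxide response below 65% of plate, a cut near 3 SD across the whole screen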;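 further: yeast exposed to compound for one week at 30 degrees C before staining; 100% = mean of all compound wells on the same plate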). The note with it: S. cerevisiae aging, superoxide DHE fluorescence; at 10 µM; stronger effect = lower value.
For assay [9], the target named is Beta-adrenergic receptor kinase 1 (Homo sapiens) (UniProt P25098). Put plainly: GRK2 binders displacing RNA aptamer, biochemical, validation, human GRK2, bead flow cytometry (AID 488806;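 active means aptamer binding inhibition above 30%, about 3 SD of noise from non-fluorescent compounds; inactive means inhibition at or below 30%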). The note with it: bead-bound GRK2, FAM-aptamer displacement, at 10 µM, stronger effect = higher value.
For assay [10], the target named is Beta-2 adrenergic receptor (Homo sapiens) (UniProt P07550). The assay is described as follows: agonist-induced loss of surface beta2AR – cell-based, FAP fluorogen, flow cytometry, validation set, pilot screen (AID 504459;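 active means percent response above 42, roughly 3 SD of non-fluorescent test compounds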;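 further: agonist-driven loss of surface beta2AR via internalization measured by FAP dye flow cytometry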). The note with it: Am2.2-beta2AR cells, at 10 µM, stronger effect = higher value.
In assay [11] the target is AP-2 complex subunit beta (Homo sapiens) (UniProt P63010). Put plainly: beta-arrestin/AP2 interaction blockers – biochemical, validation set, GST-AP2 beads, flow cytometry, pilot screen (AID 504541;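 active means inhibition above 54%, about 3 SD of non-fluorescent compounds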;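 further: AP2 carries R879A mutation and is captured from E. coli lysate; bead-bound FITC arrestin peptide fluorescence measuring arrestin peptide binding to AP2; 0% = DMSO wells and 100% = excess unlabeled arrestin peptide control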). The note with it: FITC arrestin peptide, at 10 µM, stronger effect = higher value, AP2 beta2 appendage fragment, R879A mutant.
Assay [12] can be described thus: cytosolic pH regulators acting via V-ATPase – S. cerevisiae, pHLuorin, HTS validation (AID 504600; in the data active means response above about 15%;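 further: plate controls were DMSO for no effect and reference compound for full effect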). The note with it: V-ATPase proton transport, at 10 µM, stronger effect = higher value.
Assay [13] has as its system anti-desmoglein-3 scFv antibody binding to human DSG3. The assay is described as follows: blockers of pathogenic pemphigus antibody–desmoglein-3 binding – biochemical, validation compound set, bead-based, flow cytometry, pilot screen (AID 588368;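 active means binding below the plate cutoff, the plate median minus 3 SD, with a reading above zero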;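 further: signal is the median channel fluorescence of bead-bound GFP antibody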). The note with it: Protein G beads, DSG3-Fc, scFv-GFP binding, at 10 µM, stronger effect = lower value.
Assay [14] is described as follows: Nile Red efflux blockade in pump-expressing yeast – validation compound set, multiplex, phenotypic, pilot screen (AID 588506;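 active means efflux inhibition above 0.42, the validation set average plus 4 SD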;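 further: Nile Red retained in cells so higher fluorescence means more efflux inhibition; 0 = negative control wells and 1 = enniatin B 25 µM full block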). The note with it: S. cerevisiae pump-expressing triplex, Nile Red efflux flow cytometry; at 10 µM; stronger effect = higher value; the pumps come from Candida albicans.
The target of assay [15] is ATP-binding cassette sub-family B member 6 (Homo sapiens) (UniProt Q9NP58). Put plainly: blockers of ABCB6-driven porphyrin uptake – K562-ABCB6 cells, flow cytometry, validation set, pilot screen (AID 588550;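 active means inhibition above the screen-wide mean plus 3 SD, about 51%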;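 further: 0% = DMSO wells and 100% = benzethonium chloride 70 µM positive control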). The note with it: K562-ABCB6 porphyrin accumulation, 1 h, at 10 µM, stronger effect = higher value.
A short description of assay [16]: AML differentiation inducers, ER-HoxA9 marrow cells – cell-based, GFP/MAC1 double positive, flow cytometry, validation set, primary screen (AID 588685;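 active means differentiation response of at least 50%, scaled between solvent and reference control, from cells with both markers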;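 further: compound exposure lasts four days before antibody staining and flow analysis; 0% = DMSO wells and 100% = 5 µM fulvestrant positive control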). The note with it: stronger effect = higher value, normalized: vehicle 0, fulvestrant 100.

Results filed as inconclusive are left out. Activity calls are given as the source filed them.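 How the source made its calls, unless noted: active means GFP signal, as percent of the solvent control, above the screen mean plus 3 SD, about 149; inconclusive means no reading because the compound's own fluorescence upset strain identification; inactive means the rest.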

One may read the inhibition as the drop in the measured response relative to a control, in per cent.

Chain of Integrin beta-1 (Homo sapiens) + Integrin alpha-4 (Homo sapiens) (P05556 whole entry, looked up): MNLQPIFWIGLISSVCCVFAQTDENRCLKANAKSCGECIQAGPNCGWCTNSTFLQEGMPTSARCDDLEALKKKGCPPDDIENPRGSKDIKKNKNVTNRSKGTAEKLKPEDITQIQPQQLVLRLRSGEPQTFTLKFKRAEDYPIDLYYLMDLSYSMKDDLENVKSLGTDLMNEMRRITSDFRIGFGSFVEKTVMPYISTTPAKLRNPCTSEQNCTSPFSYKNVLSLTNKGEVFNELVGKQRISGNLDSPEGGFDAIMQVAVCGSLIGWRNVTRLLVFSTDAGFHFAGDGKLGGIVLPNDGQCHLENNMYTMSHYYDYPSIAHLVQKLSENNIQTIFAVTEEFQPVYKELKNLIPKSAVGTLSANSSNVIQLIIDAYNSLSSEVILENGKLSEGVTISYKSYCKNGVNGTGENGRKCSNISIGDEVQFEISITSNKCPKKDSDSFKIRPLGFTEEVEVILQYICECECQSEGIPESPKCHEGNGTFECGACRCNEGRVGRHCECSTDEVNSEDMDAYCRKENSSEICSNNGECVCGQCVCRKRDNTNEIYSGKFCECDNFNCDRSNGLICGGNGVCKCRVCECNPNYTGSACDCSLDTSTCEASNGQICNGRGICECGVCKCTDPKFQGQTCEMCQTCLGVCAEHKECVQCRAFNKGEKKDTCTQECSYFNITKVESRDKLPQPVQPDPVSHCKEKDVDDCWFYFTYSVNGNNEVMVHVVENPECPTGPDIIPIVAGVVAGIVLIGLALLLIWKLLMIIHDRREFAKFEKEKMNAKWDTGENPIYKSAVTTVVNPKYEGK
Chain of Integrin beta-1 (Homo sapiens) + Integrin alpha-4 (Homo sapiens) (P13612 whole entry, looked up): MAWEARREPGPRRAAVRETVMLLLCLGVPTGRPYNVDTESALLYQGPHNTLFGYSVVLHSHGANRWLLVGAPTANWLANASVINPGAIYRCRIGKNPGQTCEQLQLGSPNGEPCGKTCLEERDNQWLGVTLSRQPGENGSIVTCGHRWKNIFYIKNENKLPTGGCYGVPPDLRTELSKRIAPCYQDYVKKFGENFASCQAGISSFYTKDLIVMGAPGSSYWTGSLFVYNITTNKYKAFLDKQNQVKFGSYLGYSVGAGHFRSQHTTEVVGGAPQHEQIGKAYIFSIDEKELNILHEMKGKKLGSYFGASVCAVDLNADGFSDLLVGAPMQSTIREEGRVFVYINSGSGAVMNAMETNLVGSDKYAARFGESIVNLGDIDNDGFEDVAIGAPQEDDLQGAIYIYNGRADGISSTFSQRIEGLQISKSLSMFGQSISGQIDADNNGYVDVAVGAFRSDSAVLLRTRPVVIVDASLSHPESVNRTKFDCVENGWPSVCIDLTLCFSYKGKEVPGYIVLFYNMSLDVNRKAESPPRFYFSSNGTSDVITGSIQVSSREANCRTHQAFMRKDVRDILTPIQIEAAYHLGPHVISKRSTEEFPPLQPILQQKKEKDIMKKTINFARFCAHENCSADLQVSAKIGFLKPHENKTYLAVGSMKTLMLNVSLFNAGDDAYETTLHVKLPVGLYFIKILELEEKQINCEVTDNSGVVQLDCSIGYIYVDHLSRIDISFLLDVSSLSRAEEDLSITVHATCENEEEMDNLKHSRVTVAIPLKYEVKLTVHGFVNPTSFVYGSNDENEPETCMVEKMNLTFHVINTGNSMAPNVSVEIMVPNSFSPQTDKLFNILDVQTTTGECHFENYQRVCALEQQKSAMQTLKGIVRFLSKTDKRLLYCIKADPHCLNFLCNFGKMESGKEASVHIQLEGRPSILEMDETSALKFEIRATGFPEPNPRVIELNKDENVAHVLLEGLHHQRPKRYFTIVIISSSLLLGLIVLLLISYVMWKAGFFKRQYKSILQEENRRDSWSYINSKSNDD
Chain of ATP-binding cassette sub-family B member 6 (Homo sapiens) (Q9NP58 whole entry, looked up): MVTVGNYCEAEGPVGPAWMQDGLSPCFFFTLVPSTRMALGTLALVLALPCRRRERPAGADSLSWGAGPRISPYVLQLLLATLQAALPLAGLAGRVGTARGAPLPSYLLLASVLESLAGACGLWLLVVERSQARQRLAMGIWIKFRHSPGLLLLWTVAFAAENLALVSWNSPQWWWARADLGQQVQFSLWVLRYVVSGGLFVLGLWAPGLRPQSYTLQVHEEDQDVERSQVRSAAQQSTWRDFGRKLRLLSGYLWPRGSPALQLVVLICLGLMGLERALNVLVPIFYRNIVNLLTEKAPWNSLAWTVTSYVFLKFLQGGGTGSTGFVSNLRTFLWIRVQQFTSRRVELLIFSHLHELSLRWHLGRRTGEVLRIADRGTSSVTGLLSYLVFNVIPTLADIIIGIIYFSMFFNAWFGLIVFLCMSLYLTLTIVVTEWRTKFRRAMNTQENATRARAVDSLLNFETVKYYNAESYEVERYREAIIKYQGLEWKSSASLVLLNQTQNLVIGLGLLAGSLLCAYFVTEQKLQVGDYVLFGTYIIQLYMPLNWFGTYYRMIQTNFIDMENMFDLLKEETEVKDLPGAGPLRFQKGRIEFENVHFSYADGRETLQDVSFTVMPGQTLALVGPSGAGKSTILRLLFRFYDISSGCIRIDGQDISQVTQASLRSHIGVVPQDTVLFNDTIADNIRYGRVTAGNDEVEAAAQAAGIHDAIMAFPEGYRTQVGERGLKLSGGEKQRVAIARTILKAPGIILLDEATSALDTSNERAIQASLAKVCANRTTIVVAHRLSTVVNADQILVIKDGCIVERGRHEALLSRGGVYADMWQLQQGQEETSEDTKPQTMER
Chain of Beta-2 adrenergic receptor (Homo sapiens) (P07550 whole entry, looked up): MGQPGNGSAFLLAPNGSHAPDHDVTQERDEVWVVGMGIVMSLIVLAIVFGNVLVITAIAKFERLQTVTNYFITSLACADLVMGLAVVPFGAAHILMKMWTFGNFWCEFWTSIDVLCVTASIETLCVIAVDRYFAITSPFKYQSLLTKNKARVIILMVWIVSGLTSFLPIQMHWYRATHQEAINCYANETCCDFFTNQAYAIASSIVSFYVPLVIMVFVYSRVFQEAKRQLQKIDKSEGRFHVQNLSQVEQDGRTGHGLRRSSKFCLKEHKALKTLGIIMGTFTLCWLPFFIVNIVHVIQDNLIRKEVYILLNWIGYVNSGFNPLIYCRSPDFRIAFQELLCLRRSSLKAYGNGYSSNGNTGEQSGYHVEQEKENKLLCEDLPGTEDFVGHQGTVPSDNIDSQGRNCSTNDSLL
Chain of Beta-adrenergic receptor kinase 1 (Homo sapiens) (P25098 whole entry, looked up): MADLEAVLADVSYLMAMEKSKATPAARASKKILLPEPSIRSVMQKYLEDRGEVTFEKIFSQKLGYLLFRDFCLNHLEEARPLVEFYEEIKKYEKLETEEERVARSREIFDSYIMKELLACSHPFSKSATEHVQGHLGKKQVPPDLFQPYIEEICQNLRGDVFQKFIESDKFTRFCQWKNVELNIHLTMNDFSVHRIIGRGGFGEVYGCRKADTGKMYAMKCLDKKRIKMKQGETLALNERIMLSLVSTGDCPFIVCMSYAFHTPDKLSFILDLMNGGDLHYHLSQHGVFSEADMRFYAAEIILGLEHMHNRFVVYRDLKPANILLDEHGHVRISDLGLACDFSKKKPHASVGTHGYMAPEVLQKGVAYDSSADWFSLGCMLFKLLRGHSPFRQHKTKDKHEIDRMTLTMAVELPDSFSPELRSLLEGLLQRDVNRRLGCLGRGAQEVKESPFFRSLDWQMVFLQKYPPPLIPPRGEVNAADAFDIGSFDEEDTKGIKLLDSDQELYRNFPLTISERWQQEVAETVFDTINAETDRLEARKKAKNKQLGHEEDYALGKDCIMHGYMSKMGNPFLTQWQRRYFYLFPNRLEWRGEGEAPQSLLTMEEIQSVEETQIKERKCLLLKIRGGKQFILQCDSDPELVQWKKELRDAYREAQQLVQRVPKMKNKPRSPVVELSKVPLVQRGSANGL
Chain of AP-2 complex subunit beta (Homo sapiens) (P63010 whole entry, looked up, the tested form may be a part, one chain of several): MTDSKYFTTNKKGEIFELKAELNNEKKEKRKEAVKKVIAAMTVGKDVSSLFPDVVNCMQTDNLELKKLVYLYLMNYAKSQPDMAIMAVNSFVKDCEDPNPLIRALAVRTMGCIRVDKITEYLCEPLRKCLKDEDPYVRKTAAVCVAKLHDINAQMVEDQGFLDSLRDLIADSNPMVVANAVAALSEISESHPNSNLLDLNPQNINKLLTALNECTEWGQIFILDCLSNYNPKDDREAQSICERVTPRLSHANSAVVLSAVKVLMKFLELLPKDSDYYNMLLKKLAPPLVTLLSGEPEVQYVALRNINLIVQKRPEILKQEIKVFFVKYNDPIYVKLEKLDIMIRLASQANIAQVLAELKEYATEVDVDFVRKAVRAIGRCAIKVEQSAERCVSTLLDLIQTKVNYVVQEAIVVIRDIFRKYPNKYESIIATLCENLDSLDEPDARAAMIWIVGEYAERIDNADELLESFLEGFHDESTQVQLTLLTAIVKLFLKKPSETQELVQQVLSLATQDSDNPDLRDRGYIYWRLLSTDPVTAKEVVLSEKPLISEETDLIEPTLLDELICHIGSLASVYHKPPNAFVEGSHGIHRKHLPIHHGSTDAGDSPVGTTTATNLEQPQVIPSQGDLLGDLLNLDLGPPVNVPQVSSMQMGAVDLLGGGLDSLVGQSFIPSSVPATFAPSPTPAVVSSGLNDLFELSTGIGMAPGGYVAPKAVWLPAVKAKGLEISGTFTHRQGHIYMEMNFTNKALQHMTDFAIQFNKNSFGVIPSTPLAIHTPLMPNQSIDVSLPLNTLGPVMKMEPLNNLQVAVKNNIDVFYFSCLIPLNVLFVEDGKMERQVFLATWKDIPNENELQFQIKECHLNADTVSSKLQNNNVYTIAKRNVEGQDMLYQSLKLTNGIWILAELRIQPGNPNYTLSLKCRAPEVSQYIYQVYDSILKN

Consider `c1ccc(-c2ccccn2)nc1`, for which the percent of DMSO control GFP in assay [1] was 103% (inactive). For the same molecule, the results for the GFP response vs DMSO in assay [2] and in [4] were 112% (inactive) and 101% (inactive), respectively. For the same molecule, the percent response of DMSO control in assay [3] was 107% (inactive). For the same molecule, in assay [5], the GFP response, % of DMSO was 102% (inactive). For the same molecule, the double positive events in assay [6] was 54.1%. Further, in assay [6], the vesicle binding response is 157% (inactive). In addition, the inhibition in assay [7] was 6.95% (inactive); in [11], -7.99% (inactive); in assay [15] it was 55% (active). In addition, the superoxide response (% of plate) in [8] is 96.7% (inactive). In addition, the aptamer binding inhibition in assay [9] is 8% (inactive). Moreover, the response in assay [10] was -1.6% (inactive); in assay [12], -2.77% (inactive). Moreover, the binding (% of control) in assay [13] was 101% (inactive). Also, in [14], the efflux inhibition (fraction of control) was -0.08 (inactive). Further, the differentiation response in [16] is -4.57% (inactive).

Turning to `CC(C)C(CCN1C(=O)CCC1=O)C1CCOC(C)(C)C1` (stereo not given), in assay [1], the percent of DMSO control GFP was 103% (inactive). In addition, the figures for the GFP response vs DMSO in [2] and in [4] were 104% (inactive) and 95.8% (inactive), respectively. Further, the percent response of DMSO control in assay [3] is 100% (inactive). For the same molecule, in [5], the GFP response, % of DMSO is 101% (inactive). The same molecule had a double positive events in [6] of 62.8%. For the same molecule, the vesicle binding response in [6] is 130% (inactive). Moreover, the inhibition in [7] is 3.98% (inactive); in assay [11] it was -12.4% (inactive); in assay [15], 10% (inactive). In addition, the superoxide response (% of plate) in assay [8] was 103% (inactive). The aptamer binding inhibition in assay [9] is 11% (inactive). In addition, the response was -1.22% (inactive) in assay [10] and -0.12% (inactive) in assay [12]. In addition, in assay [13], the binding (% of control) is 98.8% (inactive). Also, the efflux inhibition (fraction of control) in assay [14] is 0.42 (inactive). The differentiation response in [16] was 4.97% (inactive).

As for `COC(=O)CSc1nc2ccc(N)cc2s1`, the percent of DMSO control GFP in assay [1] was 104% (inactive). The GFP response vs DMSO in assay [2] was 103% (inactive); in [4], 95.3% (inactive). The percent response of DMSO control in [3] was 104% (inactive). In assay [5], the GFP response, % of DMSO is 97.8% (inactive). The double positive events in assay [6] was determined as 64.4%. Also, the vesicle binding response in [6] was 189% (inactive). The inhibition is -3.57% (inactive) in assay [7], 4.01% (inactive) in assay [11] and -5% (inactive) in [15]. Besides, the superoxide response (% of plate) in assay [8] is 110% (inactive). The aptamer binding inhibition in assay [9] is -1% (inactive). In addition, the response in [10] is 5.1% (inactive); in assay [12] it was -1.65% (inactive). Besides, the binding (% of control) in assay [13] is 92% (inactive). Further, in assay [14], the efflux inhibition (fraction of control) was 0.02 (inactive). In addition, in assay [16], the differentiation response is 12% (inactive).

For `Cc1ccc2c(c1)C(C)(C)[C@]1(C)NC(=O)CCN21`, the percent of DMSO control GFP in [1] is 94.2% (inactive). Further, the values for the GFP response vs DMSO in assay [2] and in assay [4] were 109% (inactive) and 115% (inactive), respectively. The percent response of DMSO control in assay [3] was 92% (inactive). Further, the GFP response, % of DMSO in assay [5] is 105% (inactive). In assay [6], this molecule returned a double positive events of 65.2%. Further, the vesicle binding response in assay [6] is 212% (inactive). The inhibition in assay [7] is -25% (inactive); in [11], -1% (inactive); in assay [15], 9% (inactive). For the same molecule, the superoxide response (% of plate) in [8] is 99.4% (inactive). Also, in assay [9], the aptamer binding inhibition was 7% (inactive). The figures for the response in assay [10] and in assay [12] were 29.6% (inactive) and -1.48% (inactive), respectively. In assay [13], the binding (% of control) is 98% (inactive). Also, in assay [14], the efflux inhibition (fraction of control) is -0.28 (inactive). Further, the differentiation response in assay [16] is 2.4% (inactive).

On to `O=C(c1cccc2ccccc12)C1CCCN(C(=O)CCN2CCCO2)C1` (stereo not given), for which the percent of DMSO control GFP in assay [1] is 104% (inactive). Besides, the GFP response vs DMSO is 98.3% (inactive) in [2] and 105% (inactive) in assay [4]. For the same molecule, the percent response of DMSO control in assay [3] is 109% (inactive). Besides, the GFP response, % of DMSO in assay [5] is 106% (inactive). For the same molecule, in assay [6], the double positive events turned out to be 62.4%. The vesicle binding response in assay [6] is 377% (inactive). The inhibition in [7] was 7.85% (inactive); in assay [11], -0.89% (inactive); in assay [15] it was 4% (inactive). In [8], the superoxide response (% of plate) is 90.5% (inactive). Moreover, the aptamer binding inhibition in assay [9] was 0% (inactive). Moreover, the response in assay [10] was -9.24% (inactive); in [12], 2.67% (inactive). Also, the binding (% of control) in assay [13] is 96.4% (inactive). The efflux inhibition (fraction of control) in [14] is -0.32 (inactive). Further, in [16], the differentiation response was -0.73% (inactive).
